In PubChem BioAssay AID488841 (Sanford-Burnham Center for Chemical Genomics, 2010):
About 380 (27%) of roughly 1,400 compounds were called active. The list shows a part of the results. Values without a mark were called inactive.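 How the source made its calls: active means mean inhibition above 50% across duplicate retests at 10 µM; inactive means the rest.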

Assay: inhibition of NALP1/ASC/caspase-1 reporter signal in yeast, confirmation, NALP1 inhibitor project, S. cerevisiae, luminescence, single concentration (AID 488841);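 further: plate controls were DMSO in galactose medium for no effect and cells in plain SD medium for full effect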
Details: S. cerevisiae NALP1/ASC/Caspase-1 reporter, beta-gal luminescence; at 10 µM; hits give high values

For `CC(=O)N1CC[n+]2c(-c3ccc(Cl)cc3Cl)csc21`, which inhibition is on record?
Its inhibition is 19.1%.

With `COc1cc2nc(Cl)nc(N3CCN(C)CC3)c2cc1OC` as the compound, how does the inhibition read?
The inhibition was 39.5%.

For `CN(C)CCCN(C(=O)CCS(=O)(=O)c1ccccc1)c1nc2cc3c(cc2s1)OCO3`, which inhibition is on record?
Its inhibition is 61.2% (active).

With `N/C(Cc1ccccc1)=N\OC(=O)c1cccc2ccccc12` as the compound, how does the inhibition read?
Its inhibition is 39.9%.

For `CCOC(=O)N1CCC(=NNS(=O)(=O)c2cccc([N+](=O)[O-])c2)CC1`, which inhibition is on record?
Its inhibition is 24%.

Which inhibition does the source give for `O=C(Nc1ccon1)c1cc2ccccc2oc1=O` here?
The inhibition was 31.5%.

With `CCOC(=O)CCCNC(=O)COC(=O)c1ccc(O)cc1` as the compound, how does the inhibition read?
Its inhibition is 23.1%.

With `CC(NC(=O)/C(C#N)=C/c1ccc([N+](=O)[O-])o1)c1ccccc1` (centres undefined) as the compound, how does the inhibition read?
Its inhibition is 52.1% (active).

For `Cc1[nH][nH]c(=O)c1C(c1c(C)[nH][nH]c1=O)c1cn(Cc2ccc(Cl)c(Cl)c2)c2ccccc12`, which inhibition is on record?
Its inhibition is 35.5%.

For `CSc1ccc2c(c1)N(CCC1CCCCN1C)c1ccccc1S2` (centres undefined), which inhibition is on record?
The inhibition was 71.1% (active).

Which inhibition does the source give for `CCN1/C(=C\c2ccc3ccccc3[n+]2CC)Sc2cc(C)ccc21` here?
Its inhibition is 98.2% (active).

With `CCCCCCOc1ccc(N2C(=O)CC(N3CCC(C(=O)OCC)CC3)C2=O)cc1` (centres undefined) as the compound, how does the inhibition read?
The inhibition was 21.6%.

Which inhibition does the source give for `O=[N+]([O-])c1cc2oc3c(c2c(C=NCc2ccccc2)c1O)CCCC3` here?
The inhibition was 34.6%.

With `c1ccc2[nH]c3cc4ncnc4cc3nc2c1` as the compound, how does the inhibition read?
Its inhibition is 52.8% (active).

Which inhibition does the source give for `CN(C)CCCN(C(=O)c1ccc2c(c1)CCCC2)c1nc2ccc(Cl)cc2s1` here?
Its inhibition is 78.2% (active).

With `Cc1ccccc1-c1ccc(C(=O)Nc2cccc(F)c2)o1` as the compound, how does the inhibition read?
Its inhibition is 52.9% (active).

Which inhibition does the source give for `O=C(C[n+]1ccc(C(=O)N/N=C/c2ccc(OCc3ccccc3)cc2)cc1)c1ccccc1` here?
Its inhibition is 58.6% (active).

For `Cc1cc2ccccn2c1C(C[N+](=O)[O-])c1ccc(N(C)C)cc1` (centres undefined), which inhibition is on record?
Its inhibition is 31.1%.

With `CCOC(=O)C[N+](CC)(CC)CC#Cc1ccccc1` as the compound, how does the inhibition read?
Its inhibition is 15.1%.

Which inhibition does the source give for `O=C(O)C1C2C=CC(C2)C1C(=O)NCc1ccc(Cl)c(Cl)c1` (centres undefined) here?
The inhibition was 33.5%.

With `COc1ccc(/C=C(/C(=O)c2cccs2)N2C=CC=CC2=C(C#N)C#N)cc1` as the compound, how does the inhibition read?
Its inhibition is 38.4%.

With `O=C1CSC(=S)N1c1ccc(O)cc1` as the compound, how does the inhibition read?
Its inhibition is 95.2% (active).

With `COc1ccccc1NC(=O)CCN1CCN(Cc2ccccc2)CC1` as the compound, how does the inhibition read?
Its inhibition is 44.5%.

Which inhibition does the source give for `CCN(c1ccccc1)S(=O)(=O)c1cc(NC(=O)Nc2ccccc2C#N)ccc1Cl` here?
Its inhibition is 17.4%.

For `Cc1ccc(N2C(=N)/C(=C3/Nc4ccccc4S3)C(c3ccccc3)C2=O)cc1` (centres undefined), which inhibition is on record?
Its inhibition is 35.2%.

Which inhibition does the source give for `O=C(CN1CCc2ccccc2C1)NCc1ccco1` here?
Its inhibition is 18.9%.

Which inhibition does the source give for `COC(=O)c1ccccc1NC(=O)N1CCN(C/C=C/c2ccccc2)CC1` here?
Its inhibition is 39.6%.

Which inhibition does the source give for `Cc1noc(C)c1S(=O)(=O)N1CCC(C(=O)N2CCC(N3CCCCC3)CC2)CC1` here?
Its inhibition is 22.1%.

Which inhibition does the source give for `Cc1ccc(Nc2nnc(SCC(=O)Nc3ccc(S(=O)(=O)N4CCOCC4)cc3)s2)cc1` here?
Its inhibition is 18.2%.

For `O=C(Nc1ccc(F)cc1)c1cccnc1N1CCCCC1`, which inhibition is on record?
Its inhibition is 34.8%.

With `CCCc1nn(C)c(C(=O)Nc2cccc(C)c2)c1Cl` as the compound, how does the inhibition read?
Its inhibition is 42.2%.

Which inhibition does the source give for `Nc1ccc(Oc2cccc(Oc3ccc(N)cc3)c2)cc1` here?
The inhibition was 50.5% (active).

For `CCc1ccc(NCc2nc(-c3ccccc3)no2)cc1`, which inhibition is on record?
Its inhibition is 46.7%.

Which inhibition does the source give for `Cc1cc(N2C(=O)C=CC2=O)c([N+](=O)[O-])cc1C` here?
Its inhibition is 41.7%.

For `COC1=C(N)C(=O)c2nc(-c3nc(C(=O)O)c(C)c(-c4ccc(OC)c(OC)c4O)c3N)ccc2C1=O`, which inhibition is on record?
The inhibition was 33.7%.

For `COc1ccccc1/C=N\N=C(\N)c1ccccn1`, which inhibition is on record?
The inhibition was 43.3%.

Which inhibition does the source give for `CC1CCN(CCOc2ccc(Cl)c(Cl)c2)CC1` here?
Its inhibition is 43.7%.

With `COc1cc(Br)cc(C=Nc2cccc(C(F)(F)F)c2)c1O` as the compound, how does the inhibition read?
The inhibition was 11.4%.

Which inhibition does the source give for `CC1=C/C(=N\OS(=O)(=O)c2ccccc2)C(C(C)C)=CC1=O` here?
The inhibition was 88.5% (active).

Which inhibition does the source give for `CCOC(=O)N1CCN(c2ccc(Cl)c(Cl)c2)CC1` here?
Its inhibition is 60.3% (active).

Which inhibition does the source give for `COc1ccc(NC(=S)SC)cc1OC` here?
Its inhibition is 52.4% (active).

For `CC1CCCC(NC(=O)C2CCN(S(=O)(=O)N3CCCCC3)CC2)C1C` (centres undefined), which inhibition is on record?
The inhibition was 26.3%.

Which inhibition does the source give for `Cc1ccc(NC2(C#N)C(=O)Nc3ccccc32)cc1` (centres undefined) here?
Its inhibition is 30.8%.

For `CCCCNC1CCS(=O)(=O)C1` (centres undefined), which inhibition is on record?
Its inhibition is 24%.

For `OCCNc1c2ccccc2nc2c(F)c(F)c(F)c(F)c12`, which inhibition is on record?
The inhibition was 34.6%.

Which inhibition does the source give for `CCOP(=O)(C1=C(O)C(=O)C(C(C)(C)C)=CC1=O)c1ccccc1` (centres undefined) here?
The inhibition was 24.9%.

Which inhibition does the source give for `O=C(Cn1nnc2ccccc21)OCC(=O)c1ccc(Cl)cc1` here?
The inhibition was 40.5%.

For `CNC(=S)N/N=C/c1cc(Br)cc(Br)c1O`, which inhibition is on record?
The inhibition was 75.7% (active).

With `COc1ccc(-c2[nH]ncc2CN2CCC(OCc3ccccn3)CC2)c(F)c1` as the compound, how does the inhibition read?
The inhibition was 23.8%.

With `CC1=C(C(=O)Nc2ccc(Cl)cc2)C(c2ccco2)NC(=O)N1` (centres undefined) as the compound, how does the inhibition read?
Its inhibition is 23.4%.

Which inhibition does the source give for `CCOC(=O)N1CCN(CC(O)COc2ccccc2C(C)(C)C)CC1` (centres undefined) here?
Its inhibition is 42.4%.

For `CCc1ccc(C(=O)NCc2ccc(Cl)cc2Cl)cc1`, which inhibition is on record?
Its inhibition is 57.4% (active).

For `CCCOc1ccc(OCCSc2ncccn2)cc1`, which inhibition is on record?
The inhibition was 39.4%.

With `COc1cc(-c2nc(C(F)(F)F)c(OC)o2)cc(OC)c1OC` as the compound, how does the inhibition read?
Its inhibition is 28.9%.

Which inhibition does the source give for `N=c1n(CC(=O)c2ccc([N+](=O)[O-])cc2)c2ccccc2n1Cc1ccccc1Cl` here?
Its inhibition is 25.6%.

Which inhibition does the source give for `O=C(CCSCc1cccc(Cl)c1)NCCc1ccccc1` here?
The inhibition was 45.4%.

Which inhibition does the source give for `O=C(c1ccc(F)cc1)c1cn(Cc2ccc(F)cc2)c2cc3c(cc2c1=O)OCCO3` here?
The inhibition was 26.4%.

With `COc1ccccc1N1C(=O)C2CCC(c3ccccc3)CC2C1=O` (centres undefined) as the compound, how does the inhibition read?
Its inhibition is 40.1%.

Which inhibition does the source give for `COc1ccc(/C=N/OC(=O)Nc2ccccc2)cc1[N+](=O)[O-]` here?
The inhibition was 23.2%.

For `CC(NC(=O)/C(C#N)=C/c1ccc(Cl)c([N+](=O)[O-])c1)c1ccccc1` (centres undefined), which inhibition is on record?
Its inhibition is 51.1% (active).

Which inhibition does the source give for `COc1ccc(C(=O)C2CCCN(C(=O)Cn3nc(C)cc3C)C2)cc1F` (centres undefined) here?
Its inhibition is 36.5%.

With `CC(C)c1nc2sc3c(=O)[nH]cnc3c2c2c1CCC2` as the compound, how does the inhibition read?
The inhibition was 22%.

For `CN(C)c1ccc(/C=N/NC(=O)c2nnn(-c3nonc3N)c2CN(C)c2ccccc2)cc1`, which inhibition is on record?
Its inhibition is 25.6%.

Which inhibition does the source give for `CCCCNCCOCCOc1ccccc1-c1ccccc1` here?
The inhibition was 44%.
